Compound activity deposited in PubChem BioAssay by National Center for Advancing Translational Sciences (NCATS).
An excerpt weighted towards active compounds, which were near 6% of everything screened.
D1 potentiator – human D1 dopamine receptor positive modulation; P21728; HEK293 TREx D1 cells, calcium flux, dopamine EC20 potentiation; potentiation, % at 10 µM; 360,000 tested, 0.036% active; AID 504651; in the data active = potentiation above about 30%; also: 0% is about no effect
DRD3 antagonist – D3 dopamine receptor (human) antagonism. D3R cells, DiscoveRx beta-arrestin luminescence, antagonist mode; stronger effect = lower value. max response, negative = inhibition, %. 360,000 tested, 2.5% active. AID 652054; in the data active = max response below about -50%; inconclusive = no clear call, values can overlap the other calls; also: % is scaled to controls: 0 for no effect and ±100 for the full control effect
Target sequence (P35462 whole entry, looked up): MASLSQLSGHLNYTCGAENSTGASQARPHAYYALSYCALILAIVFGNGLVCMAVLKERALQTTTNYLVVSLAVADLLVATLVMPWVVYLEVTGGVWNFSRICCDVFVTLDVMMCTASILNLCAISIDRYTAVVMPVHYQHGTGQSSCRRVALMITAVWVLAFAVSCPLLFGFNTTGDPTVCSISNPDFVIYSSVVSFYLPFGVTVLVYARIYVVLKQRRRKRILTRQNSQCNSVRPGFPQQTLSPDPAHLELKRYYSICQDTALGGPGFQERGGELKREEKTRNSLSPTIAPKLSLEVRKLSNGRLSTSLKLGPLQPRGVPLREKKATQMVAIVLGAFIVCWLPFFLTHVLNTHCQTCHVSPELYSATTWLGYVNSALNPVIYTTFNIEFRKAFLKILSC
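Cells plated overnight at 1500 cells/well, then exposed to library compounds with dopamine controls for 90 minutes at 37 degrees C. DiscoveRx reagent added for 30–60 minutes at room temperature; luminescence read, quantitative HTS format.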
D1 antag – antagonists of human D1 dopamine receptor | P21728 | HEK293 TREx D1 cells, calcium flux, dopamine EC80; stronger effect = lower value | activity change, negative = inhibition, % at 10 µM | 360,000 tested, 3.2% active | AID 504652; in the data active = activity change below about -30%; also: % is scaled to controls: 0 for no effect and ±100 for the full control effect
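Antagonism measured as reduced calcium response to an EC80 dopamine addition following 180 s compound pre-read; cells were inducible HEK293 Trex D1 plated overnight at 30 C, read kinetically at 1 cycle/sec.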
D1 ag – agonists of human D1 dopamine receptor | 360,000 tested, 1% active | P21728 | activation, % at 2 µM | HEK293 T-REx D1 cells, calcium flux, agonist mode; in the data active = activation above about 30%; also: 0% is about no effect
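Inducible HEK293 T-REx D1 cells, force-coupled to calcium signalling, were plated at 4000 cells/well with tetracycline and held overnight at 30 C. After no-wash calcium dye loading, compound-evoked calcium rise over 180 s flagged agonists.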
DRD3 agonist – activates the human D3 dopamine receptor. max activation, %. P35462. D3R DiscoveRx beta-arrestin cells, luminescence, 90 min. 410,000 tested, 0.58% active; in the data active = max activation above about 30%; also: 0% is about no effect
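Agonist-mode cell screen: cells plated at 1500/well and incubated overnight at 37 °C, then exposed to library compounds for 90 min at 37 °C. Detection reagent was added for 30–60 min at room temperature, and luminescence was read.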
Numbers without * were called inactive; ? = inconclusive; nt = no result given.

SMILES | D1 potentiator | DRD3 antagonist | D1 antag | D1 ag | DRD3 agonist
CC(C)C(NS(=O)(=O)c1ccccc1F)C(=O)N1CCc2ccccc2C1 (stereo not drawn) | -9 | 8 | -37* | 0 | 1
OCC1(Cc2ccccc2)CCN(Cc2ccc(-c3ccco3)cc2)CC1 | 3 | -85* | 5 | 8 | -31
Cc1cc2c(s1)c1cnn(Cc3ccccc3)c(=O)c1n2C | 8 | nt | 0 | 0 | nt
Cc1nc([N+](=O)[O-])cn1Cc1cccc([N+](=O)[O-])c1 | -6 | -19 | -31* | 3 | -2
Cc1ccc(NC(=S)NCCSc2ccc(Cl)cc2)cc1 | -10 | -13 | -37* | 22 | -6
CCN(c1ccccc1)S(=O)(=O)c1ccc(Cl)c(C(=O)OCC(=O)NC(=O)C(C)C)c1 | -1 | 25 | -34* | 4 | 2
COc1ccc(-n2c(C)nc(N)c2C(=O)c2ccccc2)cc1 | 2 | 6 | -9 | 3 | -4
CCCCCC[n+]1c(-c2ccccc2)csc1Nc1ccccc1 | 1 | -5 | -82* | 1 | -11
COc1cc(-c2noc(C)c2C(=O)NCCCn2ccnc2)cc(OC)c1OC | nt | ? | nt | nt | 0
O=C(COC(=O)Cc1ccccc1F)Nc1ccc2c(c1)OCCO2 | -11 | -16 | -27 | 5 | 5
O=C(Cn1c(-c2cccs2)cc2cc(F)ccc21)NCCCN1CCN(c2ccc(F)cc2)CC1 | 0 | nt | -35* | -2 | 1
CC(C)Sc1nc2ccc(Br)cc2[nH]1 | -5 | 12 | -33* | 5 | 2
CC(=O)Nc1ccc(Nc2nc3ccccc3nc2NS(=O)(=O)c2ccc(Cl)c([N+](=O)[O-])c2)cc1 | nt | -91* | nt | nt | 3
O=C(CCn1nc(-c2ccc(Cl)cc2)ccc1=O)NCCc1ccccc1 | 0 | nt | -18 | 0 | -9
N#Cc1ccccc1S(=O)(=O)N1CCN(S(=O)(=O)c2ccc3c(c2)OCCO3)CC1 | 1 | nt | -37* | 8 | nt
COCCNC(=O)c1ccc(-n2c(-c3ccccc3)cc3c2CCCCC3)cc1 | -5 | nt | -18 | 39* | -18
COc1cc(OC)c(OC)cc1CN1CCCC(C(=O)c2sccc2C)C1 (stereo not drawn) | -11 | -93* | -38* | 9 | -38
CCn1c(C(=O)NCc2ccccc2Br)cc2oc3ccccc3c21 | -5 | nt | -4 | 3 | 42*
COCCN=C1N[C@@H](c2ccccc2)C(C(=O)OC)=C(C)N1Cc1ccccc1 | -3 | 2 | -4 | 2 | -19
CC(NC(=O)C1CCN(CCOc2ccc(Cl)cc2)CC1)c1cccc2ccccc12 (stereo not drawn) | nt | -53* | nt | nt | -17
Cc1ccc(C)c(C(=O)COC(=O)CN2C(=O)C3C4CCC(C4)C3C2=O)c1 (stereo not drawn) | -10 | 15 | -11 | 2 | 0
O=C1CN(C(=O)Cc2ccccc2)C(c2ccc(F)cc2)c2cc(Br)ccc2N1 (stereo not drawn) | 4 | nt | -48* | 2 | 2
O=C1CC(SCc2nc3ccccc3[nH]2)C(=O)N1c1cccc(Cl)c1 (stereo not drawn) | -2 | -24 | 0 | 2 | -1
CC(C)CN1CCC(=O)N([C@H](CSc2ccc(Br)cc2)c2ccccc2)CC1 | -1 | 0 | -44* | 2 | -53
Nc1c(-c2nc(-c3ccc4c(c3)OCO4)cs2)c2ccccn2c1C(=O)c1ccc(Cl)cc1 | -1 | nt | 9 | 0 | -3
SMILES | D1 potentiator | DRD3 antagonist | D1 antag | D1 ag | DRD3 agonist
CC1(C)CC(=O)C2=C(C1)NC(=O)CC2c1ccccc1F (stereo not drawn) | -6 | -20 | -31* | 1 | 1
Cc1ccccc1OCCn1c(C)nc2ccccc21 | -10 | -2 | -41* | 14 | 4
CCOc1ccccc1CNC(=O)c1cnc2sc(N3CCOCC3)nn2c1=O | 0 | nt | -12 | 0 | 9
Cc1ccc2cc(NC(=O)C3(C)CCN(C)C3)ccc2n1 (stereo not drawn) | nt | 0 | nt | nt | 8
Cc1ccc(NC(=O)CCOc2ccccc2)c(C)c1 | 0 | -7 | 2 | 1 | -3
Nc1c2c(nn1-c1ccccc1)CCC2 | 0 | -16 | 0 | -1 | -5
O=C(NCc1ccccc1)c1ccccc1C(=O)c1ncc[nH]1 | 2 | 4 | 4 | 1 | 3
OC(COc1ccc(CN2CCCCO2)cc1)CN1CCCCC1 (stereo not drawn) | -1 | -13 | 19 | 6 | -24
CCOC(=O)C(Cc1c[nH]c2ccccc12)NC(=O)COc1ccc(Cl)c(C)c1 (stereo not drawn) | -1 | nt | -12 | 0 | 20
O=C(NCCC1=CCCCC1)C1CCC(CNc2nc(=S)[nH]c3ccccc23)CC1 (stereo not drawn) | 1 | -83* | 9 | 1 | -13
CC(C)(C)c1ccc(Oc2ccc(NC(=O)CCC(=O)OCC(=O)c3ccccc3)cc2)cc1 | -1 | nt | -4 | 11 | 10
COc1cc(/C=N/N2CCCCC2)cc([N+](=O)[O-])c1O | 0 | -65* | 2 | 0 | -11
O=C(CN1C2=NCCCN2c2ccccc21)c1ccc(Br)s1 | -2 | -54* | -6 | 14 | -16
CCc1ccc(S(=O)(=O)c2c(C(=O)c3ccccc3)cnc3ccc(CC)cc23)cc1 | -5 | nt | -2 | 3 | 4
O=c1oc2ccccc2c(Nc2ccccc2O)c1[N+](=O)[O-] | -4 | ? | -9 | 1 | -8
Cc1cccc(N2CCN(C(=O)c3cccn3-c3nnc(N4CCCCC4)s3)CC2)c1C | 2 | nt | -4 | 2 | 14
COc1ccc(Cl)cc1NC(=O)NC1CCCCC1 | 9 | 0 | -6 | 1 | -10
CCCCN1C2=NC(c3ccccc3)CN2c2ccccc21 (stereo not drawn) | nt | -16 | nt | nt | -16
Cc1ccccc1OCC(=O)NNC(=S)NC(=O)c1ccccc1[N+](=O)[O-] | -6 | -9 | -57* | 2 | 4
Cc1cc(C(F)F)n2nc(C(=O)Nc3ccc(F)cc3F)nc2n1 | -2 | -54* | 4 | -1 | 4
O=C(CCCN=C1NS(=O)(=O)c2ccccc21)OCC(=O)c1ccc(F)cc1 | 2 | 1 | -8 | 56* | 1
COc1ccc(C(=O)COC(=O)CCN=C2NS(=O)(=O)c3ccccc32)c(OC)c1 | -5 | 17 | -13 | -1 | 12
O=C(CCC1CCN(Cc2ccccc2)CC1)c1ccc2c(c1)NCCCC2 | nt | nt | nt | nt | -24
Cc1ccc(S(=O)(=O)NNC(=O)Nc2ccccc2F)c(C)c1 | -8 | 0 | 1 | 2 | 2
O=C(COC(=O)Cn1[nH]c(=O)c2ccccc2c1=O)NNC(=O)c1ccc(Br)cc1 | 3 | -118* | 5 | 0 | -34
